Compound activity (PubChem)
TDP1 cell CPT = growth inhibition of DT40 Tdp1-/-;hTDP1 cells with camptothecin (screen for TDP1 inhibitors) | chicken DT40 Tdp1-/-;hTDP1 cells + 20 nM CPT, ATP luminescence, 48 h | Potency, µM (highest dose often 46.2 µM), hits mostly inhibitors | 420,000 tested, 12% active; also: nearly all actives have a fitted effect of over 55% in size
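Chicken DT40 Tdp1-/- cells complemented with human TDP1, 400 cells/well, exposed to compounds plus 20 nM camptothecin for at least 48 h at 37 C; viability read as ATP content by CellTiter-Glo luminescence.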
ClpP mod = qHTS Assay for Activators of ClpP; purified B. subtilis ClpP, FRET peptide cleavage, 20 min; ATP-dependent Clp protease proteolytic subunit (Bacillus subtilis (strain 168)), P80244; AID 651965, 2013; Potency, µM (top dose mostly 57.5 µM); 340,000 tested, 1.9% active; active = well fitted falling curve with a large enough effect; inconclusive = small, poorly fitted or top-dose-only effect; inactive = no such curve, though single readings can be large or run the other way; also: the source files actives as falling curves though it sought activators and does not explain the sign; nearly all actives have a fitted effect of over 65% in size
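Buffer: 100 mM Tris/HCl pH8, 100 mM KCl, 0.05% low protease BSA, 2.5% glycerol, 0.01% Tween-20. ClpP 10 microg/mL final; 20 min RT; delta FRET normalized to ADEP and DMSO controls.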
TDP1 cell noCPT = qHTS for Inhibitors of human tyrosyl-DNA phosphodiesterase 1 (TDP1): qHTS in cells in absence of CPT. 420,000 tested, 15% active. AID 686978, 2013. Potency, µM (highest dose often 46.2 µM), most hits filed as inhibitors. DT40 Tdp1-/- hTDP1 cells, no CPT, ATP luminescence, 48 h; also: nearly all actives have a fitted effect of over 55% in size
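Cells were dispensed at 400 per well, compounds added by pin tool, plates incubated ≥48 hr at 37 °C, then CellTiter-Glo added for 30 min at room temperature before luminescence reading. Line: DT40 Tdp1-/- complemented with hTDP1; camptothecin omitted.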
TDP1 block = TDP1 (human) enzyme inhibition. Q9NUW8. recombinant TDP1, AlphaScreen DNA substrate cleavage. Potency, µM (top dose mostly 130 µM), actives largely listed as inhibitors. 350,000 tested, 0.28% active. AID 485290; also: nearly all actives have a fitted effect of over 40% in size
Target sequence (Q9NUW8 whole entry, looked up): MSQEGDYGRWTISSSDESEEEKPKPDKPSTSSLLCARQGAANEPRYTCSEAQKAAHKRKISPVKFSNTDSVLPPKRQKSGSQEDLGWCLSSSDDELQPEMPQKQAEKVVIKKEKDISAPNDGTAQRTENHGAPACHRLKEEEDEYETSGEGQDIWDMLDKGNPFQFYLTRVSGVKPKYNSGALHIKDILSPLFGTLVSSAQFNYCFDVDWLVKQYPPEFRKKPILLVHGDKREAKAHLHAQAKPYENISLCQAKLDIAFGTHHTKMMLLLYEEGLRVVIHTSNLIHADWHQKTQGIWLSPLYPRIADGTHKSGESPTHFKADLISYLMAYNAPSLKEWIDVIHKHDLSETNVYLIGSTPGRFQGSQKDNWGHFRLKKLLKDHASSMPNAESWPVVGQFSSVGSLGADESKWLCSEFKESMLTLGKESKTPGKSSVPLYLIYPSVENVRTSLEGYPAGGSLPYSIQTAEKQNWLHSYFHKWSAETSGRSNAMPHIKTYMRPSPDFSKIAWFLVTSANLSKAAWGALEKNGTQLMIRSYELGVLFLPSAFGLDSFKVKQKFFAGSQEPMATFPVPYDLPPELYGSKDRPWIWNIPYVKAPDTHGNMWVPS
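Here, a 5' biotin and 3' phosphotyrosine-FITC DNA oligonucleotide reports Tdp1 activity: intact substrate bridges AlphaScreen beads, while cleavage leaves a 3' phosphate and drops signal. All incubations at room temperature.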
A number is an active result; – = inactive; ? = inconclusive; · = no result shown; ! = not confirmed by another sample; [ ] = remark or other dose. Hits are enriched below; roughly 17% of the tested compounds scored in any of these assays. Unless noted, calls follow the shape of the dose curve; as a rule, active = well fitted curve in the direction sought with a large enough effect; inconclusive = small, poorly fitted or top-dose-only effect, or another doubt; inactive = no such curve, though single readings can be large; an effect the other way counts as inactive or inconclusive.

SMILES	TDP1 cell CPT	ClpP mod	TDP1 cell noCPT	TDP1 block
COc1ccc(S(N)(=O)=O)cc1C(=O)NCC(C)(C)N1CCOCC1	–	·	–	–
c1cc2c(cc1C1CCCCC1)c1c3n2CCCNC3CCC1 (centres undefined)	7.3µM	–	6.5µM	–
Cc1ccn(C(=O)c2ccc(NC(=O)CC(C)C)cc2)n1	?	–	–	–
O=C(N/N=C\c1ccc(O)c([N+](=O)[O-])c1)C1COc2ccccc2O1 (centres undefined)	–	–	–	–
O=C(Nc1ccccc1N1CCN(c2ccccc2)CC1)c1ccccc1F	?	·	3.66µM	–
CC(COc1ccc(/C=C/c2ccccc2)cc1)[N+](C)(C)C (centres undefined)	4.11µM	–	3.26µM	·
Cc1ccc(Oc2nc(-c3ccccc3)ncc2S(=O)(=O)c2ccc(C)cc2)cc1	–	22µM	–	–
CC(C)=CCc1c(O)cc2oc(C)cc(=O)c2c1O	?	·	?	–
COC(=O)c1ccccc1NC(=O)c1ccc(=O)n(Cc2cccc(C)c2)c1	?	–	?	–
O=c1c2ccccc2n(Cc2cccc(F)c2)c(=O)n1C1CCCC1	?	–	23µM	–
Cc1ccccc1NC(=O)CN1CCN(c2ccc(F)cc2)CC1	?	–	?	·
CCc1nn(CC(=O)NCCOC)c(=O)c2cc3cc(F)ccc3n12	–	–	–	–
COC(=O)c1cc(CC(=O)c2ccc(O)cc2O)c(C)o1	–	–	–	–
Fc1ccccc1N1CCN(C2CCCN(Cc3cccc(C(F)(F)F)c3)C2)CC1 (centres undefined)	?	·	16µM	·
O=C(Nc1ccc(Oc2cccc(C(F)(F)F)c2)nc1)c1ccccc1	–	–	13µM	–
Cc1ccccc1NC(=O)CN(C)S(=O)(=O)c1cccc2nsnc12	–	–	–	–
COCCCNC(=O)c1c(N)n(-c2ccccc2)c2nc3ccccc3nc12	?	–	18µM	–
O=C(/C=C/c1ccco1)NC(=S)Nc1cc(-c2nc3ccccc3s2)ccc1Cl	12µM	–	23µM	–
C=CC[n+]1ccc(/C=C2\C=Cc3cc(C)ccc3N2CC)c2ccccc21	0.291µM	–	0.206µM	–
Cc1ccc(-n2ncc3c(NC4CCCCCC4)ncnc32)cc1	13µM	?	18µM	–
Cc1ccc(O)c(C(=O)c2cc(C#N)c(=O)n(CC3CCCO3)c2)c1 (centres undefined)	15µM	–	21µM	–
COc1ccc(OCCOC(=O)CN2C(=O)NC3(CCCC3)C2=O)cc1	?	–	–	·
COc1ccc2oc(-c3ccc(C)c(NC(=O)COc4cc(C)cc(C)c4)c3)nc2c1	7.31µM	–	5.17µM	–
Cc1ccc(C)c(OCC(=O)O/N=C(\N)c2cccc([N+](=O)[O-])c2)c1	–	·	?	–
Cc1cccc(C(=O)Nc2c(-c3ccccc3)nc3cc(C)ccn23)c1	?	–	21µM	–
SMILES	TDP1 cell CPT	ClpP mod	TDP1 cell noCPT	TDP1 block
Nc1ccc(N2CCOCC2)cc1C(F)(F)F	–	–	–	–
c1ccc(-n2nnc3ccccc32)cc1	–	–	–	·
CCNC(=O)C1CCCN(C(=O)c2cccc3ccccc23)CC1 (centres undefined)	–	–	–	·
CCOC(=O)[C@]12CCC=C1N(Cc1ccc3c(c1)OCO3)C(=O)[C@H](CC(=O)N1CCC(c3ccccc3)CC1)C2	?	–	16µM	·
COC(=O)Nc1ccc(S(=O)(=O)N2CCCCC2C(=O)O)cc1 (centres undefined)	–	·	–	–
C=CCn1nnnc1SCC(=O)Nc1cccc(C(F)(F)F)c1	–	–	–	–
Cc1c(O)c2c(c(C(=O)/C=C/c3ccccc3)c1O)OC(C)(C)C=C2	?	–	11µM	·
C#CC1(N2CCCCC2)CCCCC1	–	–	–	·
O=S(=O)(c1ccc(Cl)cc1)c1nc(-c2ccccc2F)oc1NCc1ccccc1	?	–	18µM	·
Nc1ccn([C@@H]2O[C@H](C(=O)Nc3ccc(C(=O)N4CCCCC4)cc3)[C@@H](O)[C@H]2O)c(=O)n1	–	–	–	·
COc1ccc(OC)c(NC(=O)COc2coc(CN3CCc4ccccc43)cc2=O)c1	?	–	16.4µM	–
CCOc1ccc(-c2cc3c(=O)n(CC(=O)Nc4c(C)cccc4C)ccn3n2)cc1	–	–	–	–
CCCc1cc(=O)[nH]c(SCC(=O)c2cc(C)n(C)c2C)n1	–	–	–	–
COC(=O)c1ccccc1NC1CC(=O)N(c2c(C)cccc2C)C1=O (centres undefined)	?	8.9µM	?	–
Cc1ccc(-c2noc(CCCC(=O)NC3CCCCC3)n2)cc1	?	–	13µM	·
N#C/C(=C(/O)c1ccc2c(c1)OCO2)c1nc2cc(C(F)(F)F)ccc2s1	10.3µM	·	14.6µM	·
COC(=O)c1ccc(CC(=O)c2ccc(O)cc2O)o1	?	–	?	–
NC=O	·	·	·	–
O=C(NCCn1cc(SCc2ccccc2)c2ccccc21)c1c(F)cccc1F	?	–	23µM	–
COc1ccc(C(NC(=O)C2CCN(CCOc3ccc(F)cc3)CC2)c2cccs2)cc1 (centres undefined)	?	–	?	·
O=C(NCc1cccnc1)c1cc(C2CCCCN2C(=O)CCCc2ccccc2)on1 (centres undefined)	29µM	–	?	·
C=CCn1c(-c2ccc(OC)cc2)nc2ccccc21	18.4µM	?	9.2µM	–
COc1cccc(CSc2nc3n(n2)C(c2ccccc2C)C(C(=O)Nc2ccccc2OC)=C(C)N3)c1 (centres undefined)	?	?	?	–
O=C(O)COc1cccc(-c2ocnc2-c2nc(-c3ccccc3)c(-c3ccccc3)o2)c1	–	·	–	–
Cc1oc(-c2ccccc2F)nc1Cn1c(SCc2cccc(C(F)(F)F)c2)nc2ccncc21	?	–	?	–
